One assay relates to CSF1R-autoinhibited. The conditions noted are these: concentration: 1 μM, replicates: in singlicate, n = 1.
The next assay relates to CSF1R. The conditions noted are these: concentration: 1 μM, replicates: in singlicate, n = 1.
For a further assay, the system named is CSK. Conditions: concentration: 1 μM, replicates: in singlicate; n = 1.
The subject of another assay is CSNK1A1L. The conditions noted are these: concentration: 1 μM, replicates: in singlicate, n = 1.
The test system of the next assay is CSNK1A1. The conditions noted are these: concentration: 1 μM, replicates: in singlicate; n = 1.
Another assay concerns CSNK1D. Conditions: concentration: 1 μM, replicates: in singlicate, n = 1.
In the next assay the test system is CSNK1E. Conditions: concentration: 1 μM, replicates: in singlicate, n = 1.
A further assay has as its system CSNK1G1. Conditions: concentration: 1 μM, replicates: in singlicate, n = 1.
A further assay has as its system CSNK1G2. The conditions noted are these: concentration: 1 μM, replicates: in singlicate; n = 1.
For the next assay, the system named is CSNK1G3. The conditions noted are these: concentration: 1 μM, replicates: in singlicate, n = 1.
A further assay relates to CSNK2A1. The conditions noted are these: concentration: 1 μM, replicates: in singlicate, n = 1.
The test system of the next assay is CSNK2A2. The conditions noted are these: concentration: 1 μM, replicates: in singlicate, n = 1.
The next assay deals with T1, CTK.
T1 construct: gene MATK
Conditions: concentration: 1 μM, replicates: in singlicate, n = 1.

In a further assay the test system is DAPK1. Conditions: concentration: 1 μM, replicates: in singlicate, n = 1.
The subject of another assay is DAPK2. The conditions noted are these: concentration: 1 μM, replicates: in singlicate, n = 1.
A further assay has as its system DAPK3. Conditions: concentration: 1 μM, replicates: in singlicate; n = 1.
The test system of another assay is T2, DCAMKL1.
T2 construct: gene DCLK1
The conditions noted are these: concentration: 1 μM, replicates: in singlicate, n = 1.

The next assay has as its system T3, DCAMKL2.
T3 construct: gene DCLK2
Conditions: concentration: 1 μM, replicates: in singlicate; n = 1.

The next assay has as its system T4, DCAMKL3.
T4 construct: gene DCLK3
Conditions: concentration: 1 μM, replicates: in singlicate, n = 1.

In another assay the test system is DDR1. The conditions noted are these: concentration: 1 μM, replicates: in singlicate, n = 1.

Where “and” joins values, the source holds several entries; their conditions need not be identical. Identical values can stand only once. Like-named read-outs stand apart in the source and are kept apart here.
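Further: KINOMEscan kinase panel screen.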

Turning to `CN1CCC(n2cnc(-c3ccc(F)cc3)c2-c2ccnc(NC3CCNCC3)n2)CC1` [SB-229482], the “%Inh” value in the assay with CSF1R-autoinhibited came out at 47%; in the assay on CSF1R, 16%; with CSK, 0%; with CSNK1A1L, 28%; with CSNK1A1 it was 95.1%; with CSNK1D, 92.1%. Further, the “%Inh” value in the assay on CSNK1E amounted to 93.4%; with CSNK1G1, 0%; in the assay with CSNK1G2 it was 0%; in the assay with CSNK1G3, 0%; with CSNK2A1, 12%; in the assay with CSNK2A2, 21%. The “%Inh” value in the assay with CTK is listed as 9%; with DAPK1, 14%; with DAPK2, 15%; in the assay with DAPK3, 0%; in the assay on DCAMKL1, 0%; in the assay on DCAMKL2, 16%. The “%Inh” value is 16% with DCAMKL3 and 0% in the assay with DDR1.

For the molecule `CC(C)(C)c1ccc(-n2cnc3c(N)ncnc32)cc1` [SKF-97263], the “%Inh” value with CSF1R-autoinhibited was determined as 0%; with CSF1R, 58%; in the assay with CSK, 0%; in the assay on CSNK1A1L, 17%; with CSNK1A1, 40%; in the assay with CSNK1D, 3%. The “%Inh” value was 18% with CSNK1E; 6% in the assay with CSNK1G1; 13% in the assay on CSNK1G2; 25% in the assay on CSNK1G3; 18% in the assay on CSNK2A1; 0% in the assay with CSNK2A2. Besides, the “%Inh” value with CTK turned out to be 0%; in the assay on DAPK1, 0%; in the assay with DAPK2, 0%; with DAPK3, 0%; in the assay with DCAMKL1, 0%; with DCAMKL2, 12%. In addition, the “%Inh” value in the assay with DCAMKL3 is recorded as 0%; with DDR1, 27%.

Take `Fc1ccc(-c2ncn(CCCNCc3ccccc3)c2-c2ccncc2)cc1`: the “%Inh” value in the assay on CSF1R-autoinhibited was 19%; in the assay on CSF1R, 4%; in the assay with CSK, 0%; with CSNK1A1L, 22%; in the assay with CSNK1A1, 90.4%; in the assay on CSNK1D, 96.6%. Moreover, the “%Inh” value in the assay with CSNK1E is given as 98.3%; in the assay with CSNK1G1 it was 5%; with CSNK1G2, 7%; in the assay with CSNK1G3, 20%; in the assay on CSNK2A1 it was 22%; in the assay on CSNK2A2, 27%. Also, the “%Inh” value worked out at 25% in the assay on CTK; 23% in the assay on DAPK1; 11% with DAPK2; 16% in the assay on DAPK3; 0% in the assay with DCAMKL1; 2% in the assay with DCAMKL2. The “%Inh” value in the assay with DCAMKL3 was 15%; in the assay with DDR1, 18%.

As for `O=c1cc(N2CCOCC2)nc2n(Cc3cccc(Cl)c3)ccn12` [GSK2296823], the “%Inh” value with CSF1R-autoinhibited worked out at 0%; in the assay on CSF1R, 1%; with CSK, 0%; in the assay on CSNK1A1L it was 12%; in the assay on CSNK1A1, 42%; in the assay on CSNK1D, 19%. The “%Inh” value with CSNK1E came out at 34%; with CSNK1G1 it was 10%; in the assay on CSNK1G2 it was 0%; in the assay with CSNK1G3, 23%; in the assay with CSNK2A1, 0%; with CSNK2A2, 0%. Also, the “%Inh” value is reported as 22% in the assay on CTK; 0% in the assay with DAPK1; 0% in the assay with DAPK2; 7% in the assay with DAPK3; 17% with DCAMKL1; 12% with DCAMKL2. Besides, the “%Inh” value in the assay with DCAMKL3 is 0%; with DDR1 it was 21%.

For the molecule `COc1ccc(-c2nc3n(c2-c2ccncc2)CCC3)cc1` [SKF-104493], the “%Inh” value is 6% and 9% in the assay on CSF1R-autoinhibited (1 µM); 23% and 2% with CSF1R (1 µM); 0% in the assay with CSK; 12% and 0% in the assay on CSNK1A1L (1 µM); 0% in the assay on CSNK1A1; 40% and 18% in the assay with CSNK1D (1 µM). In addition, the “%Inh” value with CSNK1E (1 µM) is 22% and 7%; in the assay on CSNK1G1 (1 µM), 0% and 13%; with CSNK1G2, 0%; with CSNK1G3 (1 µM), 6% and 14%; with CSNK2A1 (1 µM) it was 0% and 2%; in the assay with CSNK2A2 (1 µM), 13% and 15%. Further, the “%Inh” value in the assay on CTK (1 µM) was 25% and 0%; in the assay with DAPK1 (1 µM), 82% and 21%; in the assay with DAPK2 (1 µM), 0% and 6%; in the assay on DAPK3 it was 0%; with DCAMKL1 (1 µM), 21% and 0%; in the assay with DCAMKL2, 0%. The “%Inh” value is 0% and 18% in the assay on DCAMKL3 (1 µM); 33% and 67% in the assay on DDR1 (1 µM).

Regarding `Fc1cccc(COc2ccc(Nc3ncnc4sc(-c5ccc[nH]5)cc34)cc2Cl)c1` [GW707818], the “%Inh” value in the assay on CSF1R-autoinhibited came to 28%; in the assay on CSF1R it was 17%; with CSK, 13%; in the assay on CSNK1A1L, 0%; in the assay with CSNK1A1, 0%; in the assay on CSNK1D it was 9%. The “%Inh” value stood at 8% in the assay on CSNK1E; 0% in the assay with CSNK1G1; 3% with CSNK1G2; 31% in the assay on CSNK1G3; 0% in the assay on CSNK2A1; 0% with CSNK2A2. For the same molecule, the “%Inh” value worked out at 0% in the assay with CTK; 28% in the assay on DAPK1; 0% in the assay on DAPK2; 22% in the assay on DAPK3; 28% in the assay with DCAMKL1; 0% in the assay with DCAMKL2. Further, the “%Inh” value in the assay on DCAMKL3 worked out at 30%; in the assay with DDR1, 4%.

With `N#Cc1ccc(Oc2ccc(Nc3ncnc4cc[nH]c34)cc2Cl)cc1`, the “%Inh” value with CSF1R-autoinhibited came to 3%; in the assay on CSF1R, 7%; in the assay on CSK, 33%; in the assay with CSNK1A1L, 15%; in the assay with CSNK1A1, 2%; with CSNK1D, 5%. The “%Inh” value was 7% with CSNK1E; 8% with CSNK1G1; 25% in the assay with CSNK1G2; 21% with CSNK1G3; 48% in the assay with CSNK2A1; 24% in the assay on CSNK2A2. In addition, the “%Inh” value in the assay with CTK is given as 5%; in the assay on DAPK1, 30%; in the assay with DAPK2, 16%; in the assay on DAPK3, 15%; in the assay on DCAMKL1 it was 9%; with DCAMKL2, 24%. The results for the “%Inh” value with DCAMKL3 and in the assay with DDR1 were 20% and 9%, respectively.

With `CCn1c(-c2ccncc2)nc2cnccc21` [SB-735216], the “%Inh” value with CSF1R-autoinhibited stood at 47%; in the assay on CSF1R it was 2%; in the assay on CSK, 0%; with CSNK1A1L it was 10%; in the assay on CSNK1A1, 22%; in the assay on CSNK1D, 8%. Besides, the “%Inh” value was determined as 0% in the assay with CSNK1E; 6% with CSNK1G1; 0% in the assay on CSNK1G2; 4% in the assay with CSNK1G3; 18% in the assay on CSNK2A1; 0% in the assay with CSNK2A2. Besides, the “%Inh” value with CTK stood at 11%; with DAPK1 it was 1%; in the assay on DAPK2 it was 0%; in the assay with DAPK3 it was 0%; in the assay on DCAMKL1, 8%; in the assay on DCAMKL2 it was 0%. Moreover, the “%Inh” value in the assay with DCAMKL3 and in the assay with DDR1 was 0% in each case.

On to `Nc1nc(-c2ccccn2)c(-c2ccnc3ccccc23)s1` [GW548057], for which the “%Inh” value in the assay on CSF1R-autoinhibited stood at 58%; in the assay with CSF1R it was 19%; in the assay with CSK, 3%; in the assay with CSNK1A1L it was 38%; in the assay on CSNK1A1 it was 89%; in the assay with CSNK1D it was 83%. For the same molecule, the “%Inh” value is 79% in the assay with CSNK1E; 11% in the assay on CSNK1G1; 0% in the assay with CSNK1G2; 27% with CSNK1G3; 0% in the assay with CSNK2A1; 17% in the assay with CSNK2A2. The “%Inh” value in the assay on CTK was determined as 0%; in the assay on DAPK1, 11%; in the assay on DAPK2, 13%; in the assay on DAPK3, 31%; in the assay on DCAMKL1 it was 23%; in the assay on DCAMKL2 it was 11%. For the same molecule, the “%Inh” value in the assay with DCAMKL3 was determined as 6%; in the assay on DDR1 it was 0%.

In the case of `CCC(CC)(CC)n1cnc2c(N)ncnc21` [SKF-97620], the “%Inh” value in the assay on CSF1R-autoinhibited worked out at 35%; in the assay with CSF1R, 0%; in the assay on CSK, 0%; with CSNK1A1L it was 1%; in the assay with CSNK1A1 it was 0%; with CSNK1D, 0%. Further, the “%Inh” value is recorded as 5% in the assay on CSNK1E; 4% with CSNK1G1; 0% with CSNK1G2; 0% in the assay with CSNK1G3; 0% in the assay with CSNK2A1; 0% with CSNK2A2. For the same molecule, the “%Inh” value with CTK is 0%; with DAPK1 it was 16%; in the assay on DAPK2, 9%; with DAPK3, 12%; with DCAMKL1 it was 0%; in the assay on DCAMKL2 it was 0%. Also, the “%Inh” value with DCAMKL3 and in the assay on DDR1 was 0% in each case.
